Results on 36 compounds are retold here after PubChem BioAssay (NCI).

Test systems include T-47D breast; SW-620 colon; MCF7 breast; HCT-116 colon; HCC-2998 colon; KM12 colon; MDA-MB-435 melanoma; BT-549 breast.
Common to all, as to test: NCI-60 one-dose screen, 48 h (100 = growth as untreated, 0 = no growth, -100 = all killed)
What all share (conditions): 10 µM unless noted

This is part of a sample that, as a whole, favours compounds with a hit. Of some 83,000 tested, about 20% had one in any assay.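 Negative percent growth values reflect cell death: -40 means 40% of the cells present at the start died, and -100 means all died.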 Unmarked numbers belong to inactive results. Active and inactive are the calls of the source. The calls were made as follows: active = growth percent below 10; inactive = the rest.

For `O=C(O)CC1=CCCCC1`, the growth in the test on T-47D breast is 109%; in the test on SW-620 colon it was 98.2%; in the test with MCF7 breast it was 96.7%; in the test on HCT-116 colon it was 104%; with HCC-2998 colon, 94.3%; in the test with KM12 colon, 98%.
Consider `O=Cc1c(O)c2ccccc2[nH]c1=O`, for which the growth in the test with T-47D breast is 106%; in the test on MDA-MB-435 melanoma, 118%; in the test with SW-620 colon, 93.8%; with MCF7 breast, 95.7%; with HCT-116 colon, 89.4%; in the test with KM12 colon, 139%.
Regarding `C/C(=N\Nc1ccc([N+](=O)[O-])cc1[N+](=O)[O-])c1ccc(Br)cc1`, the growth is 98.4% in the test with MDA-MB-435 melanoma; 101% with SW-620 colon; 102% with HCT-116 colon; 99.4% in the test with HCC-2998 colon; 93.3% in the test on KM12 colon.
With `CCC(C)c1c(N)n(S(=O)(=O)c2ccc(C)cc2)oc1=O` (centres undefined), the growth in the test on BT-549 breast was 110%; in the test with MDA-MB-435 melanoma it was 107%; in the test with SW-620 colon it was 105%; in the test on MCF7 breast, 108%; in the test with HCT-116 colon, 102%; with KM12 colon, 104%.
For the compound `CCN(C(=O)Nc1ccccc1Cl)c1ccccc1`, the growth with BT-549 breast was 106%; with MDA-MB-435 melanoma, 98.3%; in the test on SW-620 colon, 108%; in the test with MCF7 breast, 100%; in the test with HCT-116 colon, 112%; in the test with HCC-2998 colon it was 111%. The growth in the test on KM12 colon is 105%.
Consider `CC(C)C(C)(C)C(=O)C(C)(C)C(C)(C)C`, for which the growth with BT-549 breast is 82%; in the test with MDA-MB-435 melanoma, 108%; with SW-620 colon, 106%; in the test with MCF7 breast it was 97%; in the test on HCT-116 colon, 97.7%; in the test on KM12 colon, 107%.
Turning to `CC(CCC#N)(CCC#N)C(=O)c1ccccc1`, the growth with T-47D breast was 93.8%; in the test on SW-620 colon, 103%; in the test with HCT-116 colon, 112%; in the test with HCC-2998 colon it was 101%; in the test with KM12 colon, 108%.
On to `O=C1C=CC(=O)C2=C1CCCC2`, for which the growth in the test with T-47D breast was 85.3%; with MCF7 breast, 70.6%; in the test on HCT-116 colon, 91.8%; in the test on HCC-2998 colon it was 123%; in the test with KM12 colon, 92.3%.
As for `CCN(C(C)=O)c1ccc([N+](=O)[O-])cc1`, the growth in the test with BT-549 breast was 117%; in the test with MDA-MB-435 melanoma, 116%; in the test with MCF7 breast, 98.1%; in the test with HCT-116 colon it was 109%; with HCC-2998 colon, 97.8%; with KM12 colon it was 103%.
Turning to `O=S1(=O)c2ccccc2Oc2ccccc21`, the growth in the test on BT-549 breast was 113%; in the test with MDA-MB-435 melanoma, 101%; in the test on SW-620 colon, 95%; with MCF7 breast, 87.8%; in the test with HCT-116 colon, 102%; in the test with HCC-2998 colon, 106%. The growth in the test on KM12 colon was 109%.
In the case of `OCCc1ccc(Cl)cc1`, the growth in the test on MDA-MB-435 melanoma was 92.3%; in the test with SW-620 colon, 105%; in the test on MCF7 breast, 93.7%; with HCT-116 colon, 101%; in the test on HCC-2998 colon it was 110%; in the test on KM12 colon, 88.9%.
On to `O=C(Nc1cccc(Cl)c1)c1ccc(Cl)cc1Cl`, for which the growth in the test with MDA-MB-435 melanoma was 89.1%; in the test on SW-620 colon, 92.7%; in the test on MCF7 breast it was 83.3%; in the test on HCT-116 colon, 89%; in the test on HCC-2998 colon, 106%; in the test with KM12 colon, 85.1%.
`Ic1cccs1`: the growth was 107% with BT-549 breast; 107% in the test with MDA-MB-435 melanoma; 104% in the test on SW-620 colon; 97.9% in the test on MCF7 breast; 103% in the test with HCT-116 colon; 108% in the test on HCC-2998 colon.
Consider `NNc1ncnc2c1ncn2C1OC(CO)C(O)C1O` (centres undefined), for which the growth in the test with BT-549 breast was 42.3%; in the test on MDA-MB-435 melanoma, 56.4%; with SW-620 colon, 21.4%; with MCF7 breast it was 6.39% (active); in the test on HCT-116 colon it was 4.61% (active); with HCC-2998 colon, 48.9%. The growth with KM12 colon is 28.5%.
Take `CC(=O)Oc1c(Cl)cccc1-c1ccccc1`: the growth with MDA-MB-435 melanoma is 104%; in the test on SW-620 colon, 96.4%; with MCF7 breast it was 101%; with HCT-116 colon, 101%; in the test with HCC-2998 colon it was 102%; in the test with KM12 colon, 104%.
Regarding `CSc1nc2[nH]ncc2c(=O)[nH]1`, the growth with BT-549 breast is 88.9%; with MDA-MB-435 melanoma it was 103%; with SW-620 colon it was 95.4%; with MCF7 breast, 98.1%; in the test with HCT-116 colon, 98.1%; in the test on HCC-2998 colon, 108%. Further, in the test with KM12 colon, the growth was 99.9%.
For the compound `CC(C)C1CCC(C)C(O)C1` (centres undefined), the growth is 98% in the test with SW-620 colon; 100% in the test on MCF7 breast; 111% in the test on HCT-116 colon; 109% with HCC-2998 colon; 97.3% in the test with KM12 colon.
Regarding `COc1cccc(C(=O)O)c1OC`, the growth in the test on SW-620 colon is 100%; in the test on MCF7 breast, 87.2%; with HCT-116 colon, 103%; in the test on HCC-2998 colon, 98.6%; with KM12 colon it was 101%.
For the compound `CCCCCC(=O)OCCC1CCCCC1`, the growth with BT-549 breast is 98.7%; with MDA-MB-435 melanoma, 100%; in the test with SW-620 colon, 98.4%; with MCF7 breast, 107%; in the test with HCT-116 colon, 89.8%; with HCC-2998 colon it was 99.1%. Also, the growth in the test with KM12 colon was 101%.
For the compound `C1C[S+]2CC[S+]1CC2`, the growth with MDA-MB-435 melanoma is 109%; in the test on SW-620 colon it was 101%; with MCF7 breast it was 103%; in the test with HCT-116 colon it was 104%; with HCC-2998 colon, 105%; with KM12 colon, 106%.
Consider `COC1OC(C(O)C(O)CO)C(O)C(O)C1O` (centres undefined), for which the growth in the test with BT-549 breast was 91%; with MDA-MB-435 melanoma, 105%; in the test on SW-620 colon it was 105%; in the test on MCF7 breast, 97.1%; in the test with HCT-116 colon it was 90.5%; in the test on HCC-2998 colon, 107%. Moreover, the growth in the test on KM12 colon is 106%.
In the case of `CC(=O)NC(O)C(Cl)Cl` (centres undefined), the growth in the test with BT-549 breast is 85.9%; in the test on MDA-MB-435 melanoma, 103%; with SW-620 colon it was 114%; in the test with MCF7 breast, 93.7%; in the test with HCT-116 colon, 114%; with HCC-2998 colon, 98.4%. In addition, in the test on KM12 colon, the growth was 103%.
Take `CC(C)C(=O)OCCOc1ccc(C(C)(C)C)cc1`: the growth with MDA-MB-435 melanoma was 87.5%; in the test with SW-620 colon, 92.2%; in the test with MCF7 breast, 95.4%; in the test on HCT-116 colon it was 105%; in the test with HCC-2998 colon it was 111%; in the test on KM12 colon, 93.3%.
Consider `C=C(C)COc1ccc(C(C)(C)C)cc1`, for which the growth in the test on MDA-MB-435 melanoma was 93.4%; with SW-620 colon, 101%; in the test with MCF7 breast, 98.5%; in the test with HCT-116 colon, 96%; with HCC-2998 colon it was 111%; with KM12 colon, 103%.
Turning to `Cc1ccc2nc(N)nnc2c1`, the growth in the test with T-47D breast was 108%; in the test on SW-620 colon it was 95.1%; with MCF7 breast it was 104%; in the test on HCT-116 colon it was 108%; in the test on KM12 colon, 103%.
`C=CCS(C)(=O)=O`: the growth is 95.4% with SW-620 colon, 96.3% in the test with MCF7 breast, 94% with HCT-116 colon and 88.3% in the test on KM12 colon.
Take `CC(CC(CCC(=O)O)(c1ccccc1)c1ccccc1)N(C)C` (centres undefined): the growth in the test with BT-549 breast was 68.1%; in the test on MDA-MB-435 melanoma, 105%; in the test on SW-620 colon, 109%; in the test on MCF7 breast, 91.2%; with HCT-116 colon it was 97.2%; in the test with HCC-2998 colon it was 106%. Besides, in the test with KM12 colon, the growth is 109%.
Take `CCOC(C=O)OCC`: the growth with BT-549 breast is 103%; with MDA-MB-435 melanoma, 102%; with SW-620 colon it was 108%; with MCF7 breast, 95.4%; in the test on HCT-116 colon, 105%; in the test with KM12 colon, 104%.
As for `NC(=O)NCCO`, the growth with MDA-MB-435 melanoma was 101%; in the test with SW-620 colon, 103%; in the test with MCF7 breast it was 98.3%; in the test with HCT-116 colon, 109%; with HCC-2998 colon, 102%; in the test on KM12 colon, 101%.
Turning to `O=C(Oc1ccccc1Cl)c1ccc(Cl)cc1Cl`, the growth is 95.4% with MDA-MB-435 melanoma, 84.6% in the test on MCF7 breast, 95.2% with HCT-116 colon and 87.4% in the test with KM12 colon.
For the compound `Cc1[nH]nc(C(N)=O)c1[N+](=O)[O-]`, the growth was 109% with BT-549 breast; 105% in the test with MDA-MB-435 melanoma; 91% in the test on SW-620 colon; 97.4% in the test with MCF7 breast; 99.9% with HCT-116 colon.
Take `CC(C)(N)CO[C@H]1C[C@H]2CC[C@@]1(C)C2(C)C`: the growth in the test on BT-549 breast was 93.5%; in the test with MDA-MB-435 melanoma, 94.7%; in the test with SW-620 colon it was 88.1%; in the test on MCF7 breast, 92.5%; in the test with HCT-116 colon, 89.9%; with HCC-2998 colon, 102%. Further, the growth in the test on KM12 colon was 94.1%.
`C/C(=N\O)c1ccccn1`: the growth was 94.3% in the test on MDA-MB-435 melanoma; 94% in the test on SW-620 colon; 99.9% in the test with MCF7 breast; 111% with HCT-116 colon; 109% in the test with HCC-2998 colon.
On to `Cc1ccc(C2CCCCC2)cc1Br`, for which the growth in the test on MDA-MB-435 melanoma is 100%; in the test on SW-620 colon, 99.1%; in the test with MCF7 breast it was 96.9%; in the test with HCT-116 colon, 105%; in the test on HCC-2998 colon, 105%; in the test on KM12 colon, 94.3%.
Take `O=C(O)c1ccc([N+](=O)[O-])cc1S(=O)(=O)O`: the growth with BT-549 breast was 108%; in the test with MDA-MB-435 melanoma, 108%; in the test with SW-620 colon it was 105%; with MCF7 breast, 104%; in the test with HCT-116 colon, 95.6%; in the test with HCC-2998 colon, 97.8%. Further, the growth with KM12 colon was 104%.
Take `CCCNS(=O)(=O)c1ccc(Cl)cc1`: the growth is 93.3% with MDA-MB-435 melanoma; 96.2% in the test with SW-620 colon; 93.3% in the test with MCF7 breast; 103% in the test on HCT-116 colon; 98.9% with HCC-2998 colon; 99.6% in the test with KM12 colon.
